Among the data in PubChem BioAssay (EPA / NIEHS) are outcome and AC50 values, retold here.

Active and inactive are the calls of the source. Rule for the calls: active = hit-call score of the fitted dose curve at least 0.9, where 1 is the maximum; inactive = score below 0.9.

Read-out in one assay: Low-density lipoprotein receptor (LDLR), LDLR (gene 3949)
Nature of the assay: BSK_CASM3C_LDLR: BioMAP Diversity Plus: CASM3C Assay for Low-density lipoprotein receptor (LDLR) Biomarker Activity (AID 2283045).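 Note: LDLR protein level on the cell surface quantified by ELISA.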 Particulars: primary human coronary artery smooth muscle cells; actives raise or lower the signal.
With `Clc1nc(Cl)c(Cl)c(Cl)c1Cl`, the outcome was inactive.
In the case of `CC[C@H]1OC(=O)[C@H](C)[C@@H](O[C@H]2C[C@@](C)(OC)[C@@H](O)[C@H](C)O2)[C@H](C)[C@@H](O[C@@H]2O[C@H](C)C[C@H](N(C)C)[C@H]2O)[C@](C)(O)C[C@@H](C)C(=O)[C@H](C)[C@@H](O)[C@]1(C)O`, the outcome was inactive.
In the case of `CCOc1cccc(-n2cc(C(=O)N3CCN(c4cc(C(=O)O)c5ccccc5c4)CC3)nc2-c2ccc(C)cc2)c1`, the result was inactive.
The same measure, in the same setting: with `CC(C)CCCCCCOC(=O)c1ccc(C(=O)OCCCCCCC(C)C)c(C(=O)OCCCCCCC(C)C)c1` the entry was “inactive”.
In general, AC50 refers to the midpoint of the concentration-response curve, whichever way the signal moves. For `Cc1[nH]cnc1C[C@H]1CCc2c(C)c3ccccc3n2C1=O`, the AC50 is 18.5 µM (active).
As for `Oc1ccc2c(c1)-c1ccccc1C2`, the result was inactive.
As for `CCCN(C1CCN(C(=O)C2CCNCC2)CC1)[C@@H]1CCc2ccc(OC)cc2C1`, the AC50 was 35 µM (active).
Regarding `COC(=O)c1ccccc1O`, the result was inactive.
Still for that read-out and setting: with `COCCOCCOCCOC` the entry was “inactive”; with `O=c1[nH]c2ccc(S(=O)CCN3CCC(Cc4ccc(F)cc4)CC3)cc2o1` (stereo not drawn), “inactive”.
For `O=C(O)CC(O)C(=O)O` (stereo not drawn), the result was inactive.
With `CC(C)CC(C)(O)C#CC(C)(O)CC(C)C` (stereo not drawn), the result was inactive.
For the compound `CC/C(=C\C(=N/O)C(N)=O)C(C)[N+](=O)[O-]` (stereo not drawn), the result was inactive.
Regarding `COCCOc1cc2cc(C(=O)NC3CCN(C(C)C)CC3)n(CC(=O)Nc3ccc(Cl)cn3)c2cn1`, the outcome was inactive.
As to `COC(=O)CC(=O)OC`, the result was inactive.
For `C1N2CN3CN1CN(C2)C3`, the outcome was inactive.
For `CNCc1ccc(NC(=O)c2c[nH]c3c2C(=O)CCC3)cc1`, the outcome was inactive.
As for `CC(=O)OC[C@H]1O[C@@](COC(C)=O)(O[C@H]2O[C@H](COC(C)=O)[C@@H](OC(C)=O)[C@H](OC(C)=O)[C@H]2OC(C)=O)[C@@H](OC(C)=O)[C@@H]1OC(C)=O`, the result was inactive.
In the case of `O=C(O)c1cc(N=Nc2ccc(S(=O)(=O)Nc3ccccn3)cc2)ccc1O`, the result was inactive.
Turning to `CCCCCCCCO`, the result was inactive.
The same measure, in the same setting: in the case of `CN(C)c1ccc(Cc2ccc(N(C)C)cc2)cc1` it was “inactive”.
For the compound `C[C@](N)(Cc1ccc(O)c(O)c1)C(=O)O`, the result was inactive.
Turning to `CCOCCOCCOCCO`, the outcome was inactive.
As for `CC[C@H]1CC[C@H](NCc2cc3c(cc2OC)[C@H]2C[C@H]2C(=O)N3C)[C@H](c2ccccc2)N1`, the outcome was inactive.
With `Nc1ccc(Nc2ccccc2)cc1`, the result was inactive.
In the case of `On1ccccc1=S`, the half-maximal activity concentration (AC50) is 11.7 µM (active).
`CCOC(=O)CC(CC(=O)OCC)(OC(C)=O)C(=O)OCC`: the outcome was inactive.
`O=C(O)c1cccc(Oc2ccccc2)c1`: the result was inactive.
With `Cn1cnc([N+](=O)[O-])c1Sc1ncnc2nc[nH]c12`, the outcome was inactive.

Read-out in the next assay: Monocyte Chemoattractant Protein-1 (MCP1), CCL2 (gene 6347)
Nature of the assay: BSK_CASM3C_MCP1: BioMAP Diversity Plus: CASM3C Assay for Monocyte Chemoattractant Protein-1 (MCP1) Biomarker Activity (AID 2283046).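 Note: MCP-1 level quantified by ELISA 24 h after dosing.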 Particulars: primary human coronary artery smooth muscle cells; actives raise or lower the signal.
On to `Clc1nc(Cl)c(Cl)c(Cl)c1Cl`, for which the result was inactive.
On the same count and under the same terms, with `CC[C@H]1OC(=O)[C@H](C)[C@@H](O[C@H]2C[C@@](C)(OC)[C@@H](O)[C@H](C)O2)[C@H](C)[C@@H](O[C@@H]2O[C@H](C)C[C@H](N(C)C)[C@H]2O)[C@](C)(O)C[C@@H](C)C(=O)[C@H](C)[C@@H](O)[C@]1(C)O` the entry was “inactive”.
As to `CCOc1cccc(-n2cc(C(=O)N3CCN(c4cc(C(=O)O)c5ccccc5c4)CC3)nc2-c2ccc(C)cc2)c1`, the concentration at half-maximal activity (AC50) was 34.5 µM (active).
For `CC(C)CCCCCCOC(=O)c1ccc(C(=O)OCCCCCCC(C)C)c(C(=O)OCCCCCCC(C)C)c1`, the result was inactive.
Take `Cc1[nH]cnc1C[C@H]1CCc2c(C)c3ccccc3n2C1=O`: the outcome was inactive.
Consider `Oc1ccc2c(c1)-c1ccccc1C2`, for which the outcome was inactive.
Regarding `CCCN(C1CCN(C(=O)C2CCNCC2)CC1)[C@@H]1CCc2ccc(OC)cc2C1`, the outcome was inactive.
In the case of `COC(=O)c1ccccc1O`, the outcome was inactive.
Turning to `COCCOCCOCCOC`, the outcome was inactive.
On to `O=c1[nH]c2ccc(S(=O)CCN3CCC(Cc4ccc(F)cc4)CC3)cc2o1` (stereo not drawn), for which the outcome was inactive.
Regarding `O=C(O)CC(O)C(=O)O` (stereo not drawn), the result was inactive.
`CC(C)CC(C)(O)C#CC(C)(O)CC(C)C` (stereo not drawn): the result was inactive.
With `CC/C(=C\C(=N/O)C(N)=O)C(C)[N+](=O)[O-]` (stereo not drawn), the result was inactive.
For the compound `COCCOc1cc2cc(C(=O)NC3CCN(C(C)C)CC3)n(CC(=O)Nc3ccc(Cl)cn3)c2cn1`, the outcome was inactive.
Take `COC(=O)CC(=O)OC`: the outcome was inactive.
In the case of `C1N2CN3CN1CN(C2)C3`, the result was inactive.
Take `CNCc1ccc(NC(=O)c2c[nH]c3c2C(=O)CCC3)cc1`: the result was inactive.
The same measure, in the same setting: in the case of `CC(=O)OC[C@H]1O[C@@](COC(C)=O)(O[C@H]2O[C@H](COC(C)=O)[C@@H](OC(C)=O)[C@H](OC(C)=O)[C@H]2OC(C)=O)[C@@H](OC(C)=O)[C@@H]1OC(C)=O` it was “inactive”.
`O=C(O)c1cc(N=Nc2ccc(S(=O)(=O)Nc3ccccn3)cc2)ccc1O`: the result was inactive.
Consider `CCCCCCCCO`, for which the outcome was inactive.
Take `CN(C)c1ccc(Cc2ccc(N(C)C)cc2)cc1`: the result was inactive.
On the same count and under the same terms, with `C[C@](N)(Cc1ccc(O)c(O)c1)C(=O)O` the entry was “inactive”; with `CCOCCOCCOCCO`, “inactive”; with `CC[C@H]1CC[C@H](NCc2cc3c(cc2OC)[C@H]2C[C@H]2C(=O)N3C)[C@H](c2ccccc2)N1`, “inactive”.
For the compound `Nc1ccc(Nc2ccccc2)cc1`, the outcome was inactive.
Consider `On1ccccc1=S`, for which the AC50 is 32.1 µM (active).
Consider `CCOC(=O)CC(CC(=O)OCC)(OC(C)=O)C(=O)OCC`, for which the result was inactive.
Same read-out and setting: with `O=C(O)c1cccc(Oc2ccccc2)c1` the entry was “inactive”; with `Cn1cnc([N+](=O)[O-])c1Sc1ncnc2nc[nH]c12`, “inactive”.
